Laboratory results as given in PubChem BioAssay (NCI).
About 79,000 compounds went through this panel and 15% of them were active in at least one assay; those are over-represented in the sample as a whole. Unmarked numbers belong to inactive results. The source made the active and inactive calls. Rule as the data show it: active = growth inhibition above about 70%; inactive = the rest.

What was measured:
[1] = NCI Yeast Anticancer Drug Screen. Data for the rad50 strain (AID 155);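 also: 0% = growth of vehicle-only cultures of the same strain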; settings: S. cerevisiae rad50 strain growth inhibition; at 50.0 µM; hits give high values
How it was run: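 Compounds were tested on a yeast strain with an engineered DNA damage repair alteration; the reported value is growth inhibition normalised to vehicle treatment.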

[2] = NCI Yeast Anticancer Drug Screen. Data for the mec2-1 strain (AID 157); settings: S. cerevisiae mec2-1 strain, at 50.0 µM, hits give high values
How it was run: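 Readout is yeast growth inhibition, normalised to vehicle-treated controls, in the mec2-1 strain exposed to compound.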

[3] = NCI Yeast Anticancer Drug Screen. Data for the sgs1 mgt1 strain (AID 161);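 also: 0% = growth of cultures given vehicle only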; settings: S. cerevisiae sgs1 mgt1 strain, at 50.0 µM, hits give high values
How it was run: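 This yeast growth screen uses a strain with defined DNA-repair lesions; compound-treated growth is compared with vehicle-treated growth.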

[4] = NCI Yeast Anticancer Drug Screen. Data for the cln2 rad14 strain (AID 165);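 also: 0% = growth equal to vehicle treated cultures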; settings: S. cerevisiae cln2 rad14 strain, at 50.0 µM, hits give high values
How it was run: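 Relative to vehicle controls, growth inhibition of compound-treated cln2 rad14 yeast was recorded.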

[5] = NCI Yeast Anticancer Drug Screen. Data for the bub3 strain (AID 167); settings: S. cerevisiae bub3 mutant strain, at 50.0 µM, hits give high values
How it was run: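 Growth of a checkpoint-deficient yeast mutant is measured after compound exposure. Values represent inhibition relative to vehicle.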

[6] = NCI Yeast Anticancer Drug Screen. Data for the mlh1 rad18 strain (AID 175); settings: S. cerevisiae mlh1 rad18 strain growth inhibition; at 50.0 µM; hits give high values
How it was run: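 Test agents were incubated with a yeast strain of defined genotype (DNA damage repair defect). Inhibition of growth was derived by comparison with vehicle-exposed cultures.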

Cc1ccc(S(=O)(=O)N/N=C2/CC3CCC4CC2CC34)cc1 (stereo unspecified)
growth inhibition [1]: -51% | growth inhibition [2]: -0.6% | growth inhibition [3]: -35.2% | growth inhibition [4]: -25% | growth inhibition [5]: 12.9% | growth inhibition [6]: -10.1%

Cc1nnnn1-c1ccc([N+](=O)[O-])cc1
growth inhibition [1]: 8.45% | growth inhibition [2]: 8.35% | growth inhibition [3]: -1.5% | growth inhibition [4]: -17.6% | growth inhibition [5]: 0.75% | growth inhibition [6]: 7.4%

CN(C)c1ccc(-c2ccncc2)cc1
growth inhibition [1]: 21.6% | growth inhibition [2]: 15.2% | growth inhibition [3]: 18.9% | growth inhibition [4]: -11.8% | growth inhibition [5]: 17.4% | growth inhibition [6]: 17.2%

CCOC(=O)[C@@]12[C@H](N3C(=O)c4ccccc4C3=O)C(=O)N1CCS2(=O)=O
growth inhibition [1]: -1.9% | growth inhibition [2]: -5.7% | growth inhibition [3]: -29.4% | growth inhibition [4]: -22.9% | growth inhibition [5]: -1.5% | growth inhibition [6]: 6.95%

CC(=O)Nc1ccc(OC(=O)Nc2ccc(C)c(NC(=O)Oc3ccc(NC(C)=O)cc3)c2)cc1
growth inhibition [1]: 6.35% | growth inhibition [2]: -6.95% | growth inhibition [3]: 6.15% | growth inhibition [4]: 24.5% | growth inhibition [5]: 17.2% | growth inhibition [6]: 7.25%

[N-]=[N+]=N[Si](c1ccccc1)(c1ccccc1)c1ccccc1
growth inhibition [1]: -17.1% | growth inhibition [2]: -11.4% | growth inhibition [3]: 2.35% | growth inhibition [4]: 7.6% | growth inhibition [5]: -7.7% | growth inhibition [6]: 7.25%

CC(=O)OCCn1c2ccccc2nc2cc3c(cc21)c(Cl)c(=O)c1ccccc13
growth inhibition [1]: 29.6% | growth inhibition [2]: 14.3% | growth inhibition [3]: 21.1% | growth inhibition [4]: 25.6% | growth inhibition [5]: -1.6% | growth inhibition [6]: 13.4%

CCN(CC)c1ncnc2c1cnn2C
growth inhibition [1]: -14.8% | growth inhibition [2]: -14.4% | growth inhibition [3]: 8.75% | growth inhibition [4]: 11% | growth inhibition [5]: -15.9% | growth inhibition [6]: -28%

CC(=O)Nc1c(Nc2ccc3c(=O)[nH]ccc3c2C)cc[nH]c1=O
growth inhibition [1]: 22.1% | growth inhibition [2]: 13.7% | growth inhibition [3]: 17.1% | growth inhibition [4]: 14.5% | growth inhibition [5]: 10.4% | growth inhibition [6]: 27.5%

Cn1nc(-c2ccccc2)c2c(/C=C/c3ccc(F)cc3)onc2c1=O
growth inhibition [1]: -14.4% | growth inhibition [2]: -17.9% | growth inhibition [3]: 8.55% | growth inhibition [4]: 8.35% | growth inhibition [5]: 0.05% | growth inhibition [6]: -15.3%

Nc1ccc(C(=O)CC(=O)c2cccc([N+](=O)[O-])c2)cc1
growth inhibition [1]: 26.4% | growth inhibition [2]: 20.4% | growth inhibition [3]: 39.4% | growth inhibition [4]: 21.5% | growth inhibition [5]: 27.4% | growth inhibition [6]: 2.1%

CC1(c2ccc(Cl)cc2)NC(=O)NC1=O (stereo unspecified)
growth inhibition [1]: -27.3% | growth inhibition [2]: 3.1% | growth inhibition [3]: -7.65% | growth inhibition [4]: -29.5% | growth inhibition [5]: 9.85% | growth inhibition [6]: -20.1%

Cn1cc(-c2ccc3c4ccccc4n(C)c3c2)c2ccccc21
growth inhibition [1]: -17.9% | growth inhibition [2]: -4.3% | growth inhibition [3]: -7.5% | growth inhibition [4]: -2.8% | growth inhibition [5]: -10.2% | growth inhibition [6]: 2.15%

COc1nc2ccccc2nc1OC
growth inhibition [1]: -14.1% | growth inhibition [2]: -8.75% | growth inhibition [3]: -5.5% | growth inhibition [4]: -14.8% | growth inhibition [5]: 4.45% | growth inhibition [6]: 4%

CCOC(=O)c1cnc(SC)nc1Nc1ccc(OC)cc1
growth inhibition [1]: 47.4% | growth inhibition [2]: 8.55% | growth inhibition [3]: 7.35% | growth inhibition [4]: 9.6% | growth inhibition [5]: 21.2% | growth inhibition [6]: 50.1%

CCCCCCCCNc1ncnc2[nH]ncc12
growth inhibition [1]: 7.15% | growth inhibition [2]: 11.3% | growth inhibition [3]: 22.1% | growth inhibition [4]: 6.5% | growth inhibition [5]: 47.2% | growth inhibition [6]: 13.9%

O=C(Nc1ccc(F)c([N+](=O)[O-])c1)Nc1cc(C(F)(F)F)ccc1Cl
growth inhibition [1]: 9.4% | growth inhibition [2]: 1% | growth inhibition [3]: 0.55% | growth inhibition [4]: -0.4% | growth inhibition [5]: -4.65% | growth inhibition [6]: 24.2%

COc1ccc(C(=O)C(C(=O)CCC(=O)Nc2ccc(Cl)c(Cl)c2)c2ccc(OC)cc2)cc1 (stereo unspecified)
growth inhibition [1]: -9.65% | growth inhibition [2]: 1.7% | growth inhibition [3]: -11.3% | growth inhibition [4]: -8.6% | growth inhibition [5]: 18.6% | growth inhibition [6]: -17.9%

c1ccc(-n2cccc2)cc1
growth inhibition [1]: 7.4% | growth inhibition [2]: 7.05% | growth inhibition [3]: 9.25% | growth inhibition [4]: -30% | growth inhibition [5]: -3.7% | growth inhibition [6]: -11.6%

CCOc1ccccc1NC(=S)NC(=O)CCc1ccccc1
growth inhibition [1]: -12.9% | growth inhibition [2]: 14.2% | growth inhibition [3]: 41.9% | growth inhibition [4]: -35% | growth inhibition [5]: 31.6% | growth inhibition [6]: 21.8%

CC1(COC(=O)C2(C)CO2)CO1 (stereo unspecified)
growth inhibition [1]: 28.2% | growth inhibition [2]: 9.95% | growth inhibition [3]: -6.1% | growth inhibition [4]: 4.7% | growth inhibition [5]: -25.2% | growth inhibition [6]: -78.2%

O=C(O)c1cccc(CO)c1O
growth inhibition [1]: 3.25% | growth inhibition [2]: -10.5% | growth inhibition [3]: -12.7% | growth inhibition [4]: -17.4% | growth inhibition [5]: 6.75% | growth inhibition [6]: 4.4%

CCOC(=O)C1(C(C)C)OC2(O)C3CCCN3C(=O)C(C(C)C)N2C1=O (stereo unspecified)
growth inhibition [1]: 8.45% | growth inhibition [2]: 10.5% | growth inhibition [3]: -3% | growth inhibition [4]: 20.3% | growth inhibition [5]: 8.8% | growth inhibition [6]: 17.4%

CC(C)(CCC(=O)O)C(=O)O
growth inhibition [1]: -4.15% | growth inhibition [2]: -34.1% | growth inhibition [3]: -30.5% | growth inhibition [4]: 4.95% | growth inhibition [5]: -32.9% | growth inhibition [6]: -2.9%

Clc1ccccc1N=NNc1ccccc1Cl
growth inhibition [1]: 15.8% | growth inhibition [2]: -2.4% | growth inhibition [3]: 7.05% | growth inhibition [4]: -29.5% | growth inhibition [5]: 6.35% | growth inhibition [6]: 6.75%

CC(C)C1NC(=O)NC1=O (stereo unspecified)
growth inhibition [1]: -4% | growth inhibition [2]: -23.2% | growth inhibition [3]: -3.7% | growth inhibition [4]: 10.7% | growth inhibition [5]: 0.65% | growth inhibition [6]: -4.4%

Cc1cccc([Si](c2ccccc2)(c2ccccc2)c2ccccc2)c1
growth inhibition [1]: -3.7% | growth inhibition [2]: -6.35% | growth inhibition [3]: -9.2% | growth inhibition [4]: -0.75% | growth inhibition [5]: -21.6% | growth inhibition [6]: 8.8%

C=C1C(=O)O[C@@H]2C[C@]3(C)[C@@H](C[C@H]12)[C@](C)(O)CC[C@@H]3O
growth inhibition [1]: 5.65% | growth inhibition [2]: -10.1% | growth inhibition [3]: 1.5% | growth inhibition [4]: -37.5% | growth inhibition [5]: 7.5% | growth inhibition [6]: 0.3%

NC(CCSCC(F)F)C(=O)O (stereo unspecified)
growth inhibition [1]: 19.4% | growth inhibition [2]: 8.9% | growth inhibition [3]: 3.95% | growth inhibition [4]: 6.95% | growth inhibition [5]: -22% | growth inhibition [6]: 25.4%

COC(=O)CCc1ccc(C2CO2)cc1 (stereo unspecified)
growth inhibition [1]: -1.4% | growth inhibition [2]: 6.15% | growth inhibition [3]: -9.5% | growth inhibition [4]: -0.2% | growth inhibition [5]: -11.2% | growth inhibition [6]: 10.3%

O=C(CCc1nnc2s/c(=C\c3ccc(Cl)cc3Cl)c(=O)n12)Nc1cc(Cl)c(Cl)cc1Cl
growth inhibition [1]: -17.6% | growth inhibition [2]: 18.2% | growth inhibition [3]: -7.4% | growth inhibition [4]: 20.6% | growth inhibition [5]: 9.05% | growth inhibition [6]: 4.35%

COc1ccc(N=Nc2c(C)c(C#N)c(=S)n(C3OC(COC(C)=O)C(OC(C)=O)C(OC(C)=O)C3OC(C)=O)c2-c2ccccc2)cc1 (stereo unspecified)
growth inhibition [1]: -8.55% | growth inhibition [2]: -8.9% | growth inhibition [3]: -20.6% | growth inhibition [4]: 9.05% | growth inhibition [5]: 8% | growth inhibition [6]: -5.1%

CC12C(=O)OC3CCC1CC32 (stereo unspecified)
growth inhibition [1]: 10.8% | growth inhibition [2]: 7.1% | growth inhibition [3]: -5.85% | growth inhibition [4]: -26.6% | growth inhibition [5]: 6.65% | growth inhibition [6]: 2.95%

O=C(OC1CCC2(CC1)N=NC1(CCC(OC(=O)c3ccccc3)CC1)S2)c1ccccc1 (stereo unspecified)
growth inhibition [1]: -1.15% | growth inhibition [2]: 18.3% | growth inhibition [3]: -2.25% | growth inhibition [4]: -7.6% | growth inhibition [5]: -1.1% | growth inhibition [6]: 8.1%

CCCCOC(=O)/C=C/C(=O)N1CCN(C(=O)/C=C/C(=O)OCCCC)C(C)C1 (stereo unspecified)
growth inhibition [1]: 33.7% | growth inhibition [2]: 24.7% | growth inhibition [3]: 20.8% | growth inhibition [4]: -11.1% | growth inhibition [5]: 24.9% | growth inhibition [6]: 34.6%

O=C(NNC(=O)OCc1ccccc1)OCc1ccccc1
growth inhibition [1]: 23.9% | growth inhibition [2]: -2.75% | growth inhibition [3]: 1.3% | growth inhibition [4]: -34.2% | growth inhibition [5]: 11.5% | growth inhibition [6]: 18.1%

CCOc1ccccc1NC(=O)C1=C(C)NC(C)=C(C(=O)Nc2ccccc2OCC)C1c1ccc([N+](=O)[O-])cc1
growth inhibition [1]: -20.3% | growth inhibition [2]: 27.2% | growth inhibition [3]: -3% | growth inhibition [4]: -4.9% | growth inhibition [5]: 30.8% | growth inhibition [6]: -7.2%

CCN(CC)c1cccc2c1C1(O)CCC3(CC21)OCCCCO3 (stereo unspecified)
growth inhibition [1]: -33% | growth inhibition [2]: -21.6% | growth inhibition [3]: -57.3% | growth inhibition [4]: -1.65% | growth inhibition [5]: -45% | growth inhibition [6]: -28.9%

CCCCC/C=C1\CCC(CN2CCOCC2)C1=O (stereo unspecified)
growth inhibition [1]: 89.5% (active) | growth inhibition [2]: 90.7% (active) | growth inhibition [3]: 91.9% (active) | growth inhibition [4]: 90.1% (active) | growth inhibition [5]: 90.3% (active) | growth inhibition [6]: 89% (active)

N#CC1C2C1C1C=CC2n2c(=O)n(-c3ccccc3)c(=O)n21 (stereo unspecified)
growth inhibition [1]: 3% | growth inhibition [2]: 2.5% | growth inhibition [3]: 3.25% | growth inhibition [4]: 27.4% | growth inhibition [5]: 7.15% | growth inhibition [6]: 4.95%

CC(=O)N(C)c1ccc(Nc2cc(S(=O)(=O)O)c(N)c3c2C(=O)c2ccccc2C3=O)cc1
growth inhibition [1]: -20.2% | growth inhibition [2]: -14.1% | growth inhibition [3]: -27.4% | growth inhibition [4]: -13.8% | growth inhibition [5]: -37.3% | growth inhibition [6]: -4.25%
